The target in experiment [1] is Progesterone receptor (Homo sapiens) (UniProt P06401). Nature of the experiment: qHTS assay to identify small molecule agonists of the progesterone receptor (PR) signaling pathway (AID 1346784; calls by dose curve; note: nearly all actives have a fitted effect of over 30% in size; note: potency is the fitted concentration of half-maximal effect). In outline: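 HEK 293T PR-UAS-bla reporter cells, 2% charcoal-stripped FBS; 6 hr settle at 37C/5% CO2, compound (DMSO) 16 hr, LiveBLAzer B/G FRET substrate 2 hr RT, fluorescence intensity read.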
Progesterone receptor (Homo sapiens), sequence (P06401 whole entry, looked up): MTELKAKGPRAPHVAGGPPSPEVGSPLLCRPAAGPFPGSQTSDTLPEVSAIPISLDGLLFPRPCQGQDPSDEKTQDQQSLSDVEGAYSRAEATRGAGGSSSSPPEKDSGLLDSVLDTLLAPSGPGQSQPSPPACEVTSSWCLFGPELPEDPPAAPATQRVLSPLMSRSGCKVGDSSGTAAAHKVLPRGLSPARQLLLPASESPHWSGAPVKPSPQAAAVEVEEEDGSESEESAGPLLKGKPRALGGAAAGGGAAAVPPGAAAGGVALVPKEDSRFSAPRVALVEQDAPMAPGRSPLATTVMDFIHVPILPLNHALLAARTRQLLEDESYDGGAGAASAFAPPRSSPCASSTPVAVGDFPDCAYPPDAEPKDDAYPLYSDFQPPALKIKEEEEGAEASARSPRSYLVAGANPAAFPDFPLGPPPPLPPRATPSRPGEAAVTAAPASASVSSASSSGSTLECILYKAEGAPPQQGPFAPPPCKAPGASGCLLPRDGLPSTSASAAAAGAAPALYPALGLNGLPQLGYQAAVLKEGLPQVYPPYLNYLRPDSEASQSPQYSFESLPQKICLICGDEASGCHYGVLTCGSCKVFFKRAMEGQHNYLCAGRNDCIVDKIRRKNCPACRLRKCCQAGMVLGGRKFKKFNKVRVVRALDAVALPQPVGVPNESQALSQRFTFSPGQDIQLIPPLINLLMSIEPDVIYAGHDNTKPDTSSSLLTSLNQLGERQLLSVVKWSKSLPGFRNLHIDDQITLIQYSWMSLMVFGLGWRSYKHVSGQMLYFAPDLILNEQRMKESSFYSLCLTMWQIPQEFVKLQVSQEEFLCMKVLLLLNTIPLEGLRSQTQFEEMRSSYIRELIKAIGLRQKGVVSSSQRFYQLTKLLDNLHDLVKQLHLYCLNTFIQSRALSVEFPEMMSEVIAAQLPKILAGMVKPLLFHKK
A general note: Quantitative high-throughput screening tests each substance at several concentrations.

Experiment [2] shares this target. Nature of the experiment: qHTS assay to identify small molecule antagonists of the progesterone receptor (PR) signaling pathway (AID 1346795; active = well fitted inhibition curve with a large enough effect in the signal ratio in the repeat runs, not every such curve was filed as active; the % refers to the signal ratio). In outline:
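Beta-lactamase reporter, HEK293T PR-UAS-bla line; 2% charcoal-stripped FBS; 6 hr pre-incubation, 37C/5% CO2. Compound + R5020 1 nM final, 16 hr. LiveBLAzer B/G FRET substrate, 2 hr RT; fluorescence intensity read.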

Experiment [3] in a line: qHTS assay to identify small molecule agonists of the TGF-beta/Smad signaling pathway - cell viability counter screen (AID 1346829). Note: nearly all actives have a fitted effect of over 45% in size. Note: potency is the fitted concentration of half-maximal effect. The method, boiled down: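 Same-well cytotoxicity: CellTiter-Glo added after the 2 hr room-temperature beta-lactamase substrate step, luminescence measured 30 min later; cells had 5 hr of compound at 37 C.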
Experiment [4] can be described thus: qHTS assay to identify small molecule agonists of the TGF-beta/Smad signaling pathway (AID 1346859; active = well fitted activation curve with a large enough effect in the signal ratio in the repeat runs, not every such curve was filed as active; the % refers to the signal ratio; note: series mostly up to about 77 µM). The method, boiled down: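 Read-out: fluorescence at 460 and 530 nm (405 nm excitation) after a 2 hr room-temperature incubation with beta-lactamase FRET substrate. SBE-bla HEK 293T cells had been treated with test compounds for 5 hr at 37 C.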
In experiment [5] the target is Thyrotropin-releasing hormone receptor (Homo sapiens) (UniProt P34981). Nature of the experiment: qHTS assay to identify small molecule antagonists of the thyrotropin-releasing hormone receptor (TRHR) signaling pathway (AID 1346877; active = well fitted inhibition curve with a large enough effect in the repeat runs, not every such curve was filed as active; note: potency is the fitted concentration of half-maximal effect). The method, boiled down: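 Overnight-plated (18 h, 37 °C) HEK293 cells expressing TRHR were dye-loaded 2 h, treated with compound, then stimulated with TRH at 1 nM final. Fluorescence intensity was captured every second for 3 min.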
Thyrotropin-releasing hormone receptor (Homo sapiens), sequence (P34981 whole entry, looked up): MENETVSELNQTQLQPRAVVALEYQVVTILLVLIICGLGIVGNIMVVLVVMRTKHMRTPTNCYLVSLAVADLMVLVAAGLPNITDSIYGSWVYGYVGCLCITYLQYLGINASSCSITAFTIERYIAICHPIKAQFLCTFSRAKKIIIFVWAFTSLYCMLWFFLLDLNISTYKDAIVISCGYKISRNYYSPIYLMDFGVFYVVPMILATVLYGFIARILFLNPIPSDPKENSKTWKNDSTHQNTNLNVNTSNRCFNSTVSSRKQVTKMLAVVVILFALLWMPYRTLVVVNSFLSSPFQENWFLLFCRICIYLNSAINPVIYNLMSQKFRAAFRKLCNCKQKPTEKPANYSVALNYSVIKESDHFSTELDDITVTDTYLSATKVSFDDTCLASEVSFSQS

Experiment [6] shares this target. Kind of experiment: qHTS assay to identify small molecule agonists of the thyrotropin-releasing hormone receptor (TRHR) signaling pathway (AID 1346891; calls by dose curve; note: potency is the fitted concentration of half-maximal effect;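 for activation: HEK293 cells expressing TRHR with calcium dye readout; series mostly up to about 58 µM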). In outline: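 HEK293/TRHR cells, 1500 per well, 18 h 37 °C; Ca dye 2 h 37 °C; pin-tool compound addition (agonist mode); kinetic fluorescence 3 min, 1 s reads; 15 concentrations, triplicate.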
Experiment [7] is described as follows: Human pregnane X receptor (PXR) small molecule agonists, qHTS cell viability counter screen (AID 1346977). Note: nearly all actives have a fitted effect of over 50% in size. Note: potency is the fitted concentration of half-maximal effect. The method, boiled down:
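Fluorescence read-out (CellTiter-Fluor) of viability in PXR-Luc HepG2 cells, multiplexed with the luciferase agonist read. Compounds in DMSO added after 5hr plating; 24hr total exposure at 37C, 5% CO2.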

Experiment [8] can be described thus: qHTS assay to identify small molecule antagonists of the TGF-beta/Smad signaling pathway - cell viability counter screen (AID 1346824). Note: nearly all actives have a fitted effect of over 50% in size. Note: potency is the fitted concentration of half-maximal effect. The method, boiled down:
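SBE-bla HEK 293T cells, incubated overnight, then compound plus 0.25 ng/mL TGF-beta1 (stock added) for 5 hr at 37 C. Viability was read in the same wells by CellTiter-Glo luminescence after 30 min at room temperature.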

Experiment [9] can be described thus: qHTS assay to identify small molecule antagonists of the progesterone receptor (PR) signaling pathway - cell viability counter screen (AID 1346798). Note: nearly all actives have a fitted effect of over 50% in size. Note: potency is the fitted concentration of half-maximal effect. In outline:
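Luminescence readout (CellTiter-Glo, 30 min, RT) of viability in PR-UAS-bla HEK293T cells exposed to compound and R5020 agonist for 16 hr at 37C, 5% CO2; run in the same wells as the beta-lactamase reporter read.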

Experiment [10] is described as follows: qHTS assay to identify small molecule agonists of the progesterone receptor (PR) signaling pathway - cell viability counter screen (AID 1346799; calls by dose curve; note: nearly all actives have a fitted effect of over 45% in size; note: potency is the fitted concentration of half-maximal effect). In outline: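 HEK293T PR-UAS-bla, 3,000 cells/well, 2% charcoal-stripped FBS; 6 h settle, compound 16 h at 37C/5% CO2; LiveBLAzer 2 h RT, then CellTiter-Glo 30 min RT, luminescence read.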

Molecules are shown by their SMILES. Records with an inconclusive call do not appear. Activity calls are given as the source filed them. Unless noted, calls come from the whole dose curve; as a rule, active = well fitted curve in the direction sought with a large enough effect in the repeat runs; inconclusive = weak or mixed curves; inactive = no such curve, though single readings can be large; an effect the other way counts as inactive or inconclusive.

On to `NC1CCC(CC2CCC(N)CC2)CC1` (stereo not given), for which the Potency result in experiment [1], in [2], in experiment [3], in experiment [5], in [6] and in [7] was “inactive” each time. Moreover, the compound was classed as inactive in [4].

Regarding `C[C@@H]1CC2=CC(=O)CC[C@@H]2[C@H]2CC[C@@]3(C)[C@@H](CC[C@]3(C)O)[C@@H]21`, the Potency in experiment [1] is 0.0017 µM (active). In addition, the Potency entry in experiment [2], in [3] and in [7] was “inactive” throughout. For the same compound, the outcome in experiment [4] was inactive.

On to `CCn1cc[n+](C)c1` (tested in a mixture with another compound), for which the Potency result in experiment [1], in experiment [2], in experiment [8], in experiment [3] and in experiment [7] was “inactive” each time. Moreover, the compound was called inactive in [4].

For `Oc1cc(Cl)cc(Cl)c1`, the Potency entry in [8], in experiment [3], in [5], in [6] and in experiment [7] was “inactive” in each case. In experiment [4], the result was inactive.

With `COP(=O)(OC)Oc1ccc([N+](=O)[O-])cc1`, the Potency result in experiment [9], in [3], in [5] and in experiment [6] was “inactive” throughout. The outcome in experiment [4] was inactive.

`c1ccc2c(c1)cc1ccc3cccc4ccc2c1c34`: the Potency entry in [10], in [8], in experiment [3], in experiment [5], in experiment [6] and in experiment [7] was “inactive” each time.

Turning to `[Cl][Hg][c]1ccccc1`, the Potency in [9] is 3.06 µM (active); in experiment [10] it was 3.06 µM (active); in experiment [8], 19.5 µM (active); in [7], 1.54 µM (active).

As for `Cc1ccn2nc(S(=O)(=O)Nc3c(F)cccc3F)nc2n1`, the Potency entry in experiment [9], in experiment [10], in [8], in experiment [3], in [5] and in experiment [6] was “inactive” throughout. In addition, in experiment [7], the Potency entry is “inactive”. For the same compound, the result in [4] was inactive.

Turning to `C=CC(=O)[O][Sn]([CH2]CCC)([CH2]CCC)[CH2]CCC`, the Potency in experiment [9] was 4.33 µM (active); in experiment [8] it was 2.45 µM (active); in experiment [3], 1.95 µM (active); in experiment [5] it was 13.5 µM (active); in experiment [6], 17.4 µM (active); in experiment [7], 0.686 µM (active).

As for `O=S1OCC2C(CO1)C1(Cl)C(Cl)=C(Cl)C2(Cl)C1(Cl)Cl` (stereo not given), the Potency in experiment [9] is 61.1 µM (active); in experiment [10], 68.7 µM (active). Further, the Potency result in experiment [8] and in experiment [3] was “inactive” each time. In addition, in [4], the outcome was inactive.

Consider `[F][Sn]([c]1ccccc1)([c]1ccccc1)[c]1ccccc1`, for which the Potency is 1.37 µM (active) in [9]; 1.54 µM (active) in experiment [10]; 1.38 µM (active) in [8]; 1.23 µM (active) in [3]; 3.38 µM (active) in experiment [5]; 4.36 µM (active) in experiment [6]. Moreover, in [7], the Potency is 0.0863 µM (active).

For `N#Cc1c[nH]cc1-c1cccc2c1OC(F)(F)O2`, the Potency entry in [9], in [8], in experiment [5] and in [6] was “inactive” throughout. The compound was called inactive in experiment [4].

Consider `CC[C@H](C)[C@H]1O[C@]2(C=C[C@@H]1C)C[C@@H]1C[C@@H](C/C=C(\C)[C@@H](O[C@H]3C[C@H](OC)[C@@H](O[C@H]4C[C@H](OC)[C@@H](NC)[C@H](C)O4)[C@H](C)O3)[C@@H](C)/C=C/C=C3\CO[C@@H]4[C@H](O)C(C)=C[C@@H](C(=O)O1)[C@]34O)O2`, for which the Potency in experiment [9] was 24.3 µM (active); in [10] it was 13.7 µM (active); in experiment [8] it was 17.4 µM (active); in experiment [3], 15.5 µM (active); in experiment [7], 6.86 µM (active).

On to `C[C@]12C/C(=C/O)C(=O)C[C@@H]1CC[C@@H]1[C@@H]2CC[C@@]2(C)[C@H]1CC[C@]2(C)O`, for which the figures for the Potency in experiment [9] and in [10] were 69.2 µM (active) and 77.7 µM (active), respectively. Besides, the Potency entry in experiment [8], in [3], in [5], in experiment [6] and in experiment [7] was “inactive” in each case.

Consider `CC[C@]1(O)CC[C@H]2[C@@H]3CCC4=CCCC[C@@H]4[C@H]3CC[C@@]21C`, for which the Potency result in experiment [8] and in experiment [7] was “inactive” each time. In experiment [4], the outcome was inactive.

For `CC1=C2C[C@H]3[C@@H](CC=C4C[C@@H](O)CC[C@@]43C)[C@@H]2CC[C@]12O[C@@H]1C[C@H](C)CN[C@H]1[C@H]2C`, the Potency entry in experiment [8], in experiment [3], in experiment [5] and in experiment [6] was “inactive” each time. In addition, the call in experiment [4] was inactive.

As for `COc1ccc2[nH]cc(CCN(C(C)C)C(C)C)c2c1`, the Potency entry in experiment [9], in experiment [8] and in experiment [3] was “inactive” in each case. The call in experiment [4] was inactive.

As for `O=S(=O)(NS(=O)(=O)C(F)(F)F)C(F)(F)F`, the Potency entry in experiment [9], in [10], in experiment [8] and in experiment [3] was “inactive” throughout. Besides, in experiment [4], the compound was called inactive. Besides, in experiment [7], the Potency is 60.9 µM (active).

On to `CCN(CC)CCN1C(=O)CN=C(c2ccccc2F)c2cc(Cl)ccc21`, for which the Potency result in experiment [9], in [8], in [3], in [5] and in [6] was “inactive” each time. Besides, in experiment [4], the compound was classed as inactive.

`O.O.O.O.O.O.O=S(=O)([O-])[O-].[Ni+2]`: the Potency result in [9], in experiment [8] and in experiment [7] was “inactive” each time. The compound was classed as inactive in experiment [4].

The values above are taken from PubChem BioAssay (Tox21).
